# In the supplement of paper PMC12669032:
# A number with no mark means an inactive call.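 Rule for the calls: active = AUC reduced over 20% with Padj below 0.05 in at least 2 of 3 replicates; inactive = otherwise.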
# How the values were obtained:
# Roseburia intestinalis = experiment: growth AUC relative to DMSO control (median of replicates) (fraction); higher = more growth (less inhibition), active = hit call of the paper; settings: 20 µM; 24 h
# How it was run: (§1)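 In round-bottom 96-well plates sealed with pierced gas-permeable seals, gut bacterial monocultures in mGAM were grown anaerobically at 37 °C from OD600 0.05 with 20 µM compound (1% DMSO). OD600 readings were taken hourly for 24 h, and the minimum OD was set to 0. Area under the growth curve was then normalised to the plate median of solvent-only wells, or to row and column medians on the industrial chemical plate. The value given is the median of three biological replicates grown on separate days.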
# Streptococcus salivarius = experiment: as above; settings: 20 µM; 24 h
# How it was run: as §1
SMILES,growth AUC (Roseburia intestinalis),growth AUC (Streptococcus salivarius)
CC(C)(C)C(=O)C(Oc1ccc(Cl)cc1)n1ccnc1 (stereo not given),0.9,0.963
NC(=O)C1CO1 (stereo not given),0.855,1.01
COC(=O)c1c(Cl)ccc(Cl)c1OC,0.982,1.04
CCCCC(CC)CN1C(=O)C2C(C1=O)[C@H]1C=C[C@@H]2C1 (mixture of isomers),1.07,1
CNC(=O)/C(=N/OC)c1ccccc1COc1cc(C)ccc1C,1.02,1.06
CCCCCCCCOC(=O)COc1cc(Cl)c(Cl)cc1Cl,0.953,0.875
COc1ccccc1C(=O)NS(=O)(=O)c1ccc(C(=O)NC2CC2)cc1,0.978,1.01
O=C(Nc1ccc(F)cc1-c1ccc(Cl)c(Cl)c1)c1cn[nH]c1C(F)F,0.892,0.945
CC(C)c1nn(C(=O)NC(C)(C)C)c(=O)n1N,1.02,1.01
COC(=O)C(C)Oc1ccc(Oc2ncc(C(F)(F)F)cc2Cl)cc1 (stereo not given),1.01,0.954
C#CCOC(=O)[C@@H](C)Oc1ccc(Oc2ncc(Cl)cc2F)cc1,1.06,0.959
O=[N+]([O-])c1ccc(Oc2c(Cl)cc(Cl)cc2Cl)cc1,1.02,1.03
Cc1cccc(C)c1N(C(=O)CCl)C1CCOC1=O (stereo not given),1.08,0.86
c1ccc(Nc2ccccc2)cc1,1.01,1.02
O=C(O)COc1ccc(Cl)cc1CO,0.945,0.932
CCN(CC)C(=O)c1cccc(C)c1,0.967,0.96
COC(=O)c1ccccc1S(=O)(=O)NC(=O)Nc1nc(OC(F)F)cc(OC(F)F)n1,1.01,0.994
CC(C)N(C(=O)C(=O)O)c1ccc(F)cc1,0.998,1.05

SMILES,growth AUC (Roseburia intestinalis),growth AUC (Streptococcus salivarius)
Cc1ccc2c(c1)[C@H](Nc1nc(N)nc(C(C)F)n1)[C@@H](C)C2 (stereo not given in full),0.948,1.01
CCOC(=O)[C@@H](C)Oc1ccc(Oc2nc3ccc(Cl)cc3o2)cc1,0.975,1.05
NC(=S)Nc1cccc2ccccc12,0.917,0.886
COC(=O)c1ccc(C(=O)OC)cc1,0.997,0.951
C/C=C/C=C/CCCCCCCO,1,0.994
CC(C)(C)C(O)/C(=C\c1ccc(Cl)cc1)n1cncn1 (stereo not given),0.973,0.955
CN(C(=O)NC(C)(C)c1ccccc1)c1ccccc1,1.02,0.933
CCCCC(CC)COC(=O)COc1cc(Cl)c(Cl)cc1Cl (stereo not given),0.966,1
CCCNCCOc1c(Cl)cc(Cl)cc1Cl,0.946,0.964
CCNc1nc(Cl)nc(N(CC)CC)n1,1.01,1.02
C=CCc1ccc(OC)c(OC)c1,1.03,1.02
CCOC(=O)c1nc(C(Cl)(Cl)Cl)n(-c2ccc(Cl)cc2Cl)n1,0.949,0.992
COC(=O)C(Cl)Cc1ccc(Cl)cc1 (stereo not given),0.965,0.93
CN(C)c1ccc(N=NS(=O)(=O)[O-])cc1.[Na+],1.03,1.01
CCOCOc1ccc(C(=O)Nc2cccc(Cl)c2Cl)cc1,1,0.989
CC(C)Nc1nc(N)nc(Cl)n1,1.06,0.988
CCC/C(=N\OCC(C)Oc1ccc(Cl)cc1)C1=C(O)CC(C2CCCSC2)CC1=O (stereo not given),1.02,0.94
